Bioassay records (PubChem BioAssay)
EPAC2 antag = antagonists of human EPAC2. Q8WZA2. EPAC2 GEF exchange of Rap1B-BODIPY-GDP, fluorescence. Potency, µM (top dose mostly 114 µM), for inactives: at the top dose activity, negative = inhibition, hits mostly inhibitors. 360,000 compounds, 0.18% hits; note: % is set by controls: 0 for no effect and ±100 for the full control effect; nearly all actives have a fitted effect of over 45% in size
Target sequence (Q8WZA2 whole entry, looked up): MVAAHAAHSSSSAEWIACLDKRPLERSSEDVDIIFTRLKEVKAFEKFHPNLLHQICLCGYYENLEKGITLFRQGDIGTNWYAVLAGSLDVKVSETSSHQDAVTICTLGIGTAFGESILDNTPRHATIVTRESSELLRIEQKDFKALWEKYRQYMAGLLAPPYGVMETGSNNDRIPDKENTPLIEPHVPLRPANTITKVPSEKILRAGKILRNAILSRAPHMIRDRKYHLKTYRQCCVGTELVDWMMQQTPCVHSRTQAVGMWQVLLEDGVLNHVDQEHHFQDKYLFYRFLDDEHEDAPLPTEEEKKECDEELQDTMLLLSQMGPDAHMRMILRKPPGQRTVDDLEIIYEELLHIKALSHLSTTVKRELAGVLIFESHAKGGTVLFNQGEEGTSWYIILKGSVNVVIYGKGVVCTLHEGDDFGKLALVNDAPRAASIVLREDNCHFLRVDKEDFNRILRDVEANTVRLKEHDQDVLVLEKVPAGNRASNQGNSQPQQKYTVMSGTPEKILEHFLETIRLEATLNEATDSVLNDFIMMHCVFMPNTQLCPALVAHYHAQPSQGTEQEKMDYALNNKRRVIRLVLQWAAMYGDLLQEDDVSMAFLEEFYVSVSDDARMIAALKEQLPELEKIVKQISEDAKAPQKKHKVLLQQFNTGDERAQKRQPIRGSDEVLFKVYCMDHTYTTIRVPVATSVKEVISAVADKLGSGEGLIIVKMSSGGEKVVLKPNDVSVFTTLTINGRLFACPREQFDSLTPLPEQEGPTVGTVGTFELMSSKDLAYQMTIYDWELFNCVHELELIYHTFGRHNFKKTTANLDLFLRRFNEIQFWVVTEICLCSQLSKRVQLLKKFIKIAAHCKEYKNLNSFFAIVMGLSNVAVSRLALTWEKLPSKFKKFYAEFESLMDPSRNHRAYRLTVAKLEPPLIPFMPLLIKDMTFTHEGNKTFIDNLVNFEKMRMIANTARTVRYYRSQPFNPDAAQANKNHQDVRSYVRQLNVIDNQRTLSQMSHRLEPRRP
EPAC1 antag = antagonists of human EPAC1. O95398. EPAC1 GEF assay, Rap1b-BODIPY-GDP exchange fluorescence. Potency, µM (doses to about 115 µM), for the others: top-dose activity change, negative = inhibition, actives largely listed as inhibitors. 360,000 compounds, 0.14% hits;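 note: plate controls were vehicle for no effect and positive control for full effect; nearly all actives have a fitted effect of over 50% in size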
EPAC2 ag = activates human EPAC2 exchange factor | Potency, µM (top dose mostly 154 µM), inactives show top-dose activation, most hits filed as activators | EPAC2 activation, biochemical qHTS; response scale: 100% = 6.5 mM cAMP response | 360,000 compounds, 0.079% hits | AID 720711 | Q8WZA2; note: nearly all actives have a fitted effect of over 50% in size
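qHTS, titration series. 100 nM EPAC2 / 250 nM Rap1B-BODIPY-GDP / 50 uM GDP; RT; ex 480/em 540 nm, 5-min reads to 30 min. Norm. to 6.5 mM cAMP = activation.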
EPAC1 agonist = activates human EPAC1 exchange factor; O95398; EPAC1 agonist qHTS, biochemical assay; response scale: 100% = response to 6.5 mM cAMP; Potency, µM (top dose mostly 154 µM), inactives show at the top dose activation, actives largely listed as activators; 360,000 compounds, 0.073% hits; AID 720707; note: nearly all actives have a fitted effect of over 60% in size
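Nucleotide exchange by EPAC1 (100 nM) on Rap1B–BODIPY-GDP (250 nM) in the presence of 50 uM GDP is tracked fluorescently at 480/540 nm over 30 min. Signals are normalized to a 6.5 mM cAMP control.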
USP1-UAF1 inh = inhibitors of human USP1/UAF1 deubiquitinase; recombinant USP1/UAF1, Ub-Rhodamine cleavage fluorescence; Potency, µM (top dose mostly 57.1 µM), without a hit: at the top dose activity change, negative = inhibition, hits mostly inhibitors; 390,000 compounds, 0.23% hits; AID 743255; note: % is set by controls: 0 for no effect and ±100 for the full control effect; nearly all actives have a fitted effect of over 60% in size
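In this screen, compounds sit with the deubiquitinase complex (1nM) for 15 min at room temperature before Ub-Rho is added at 150nM final. Fluorescence rise is then followed for 6 reads every 60 seconds.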
The depositor's hits bear a star; i = inactive; ? = inconclusive; / = no result shown. Only some compounds are listed: those with a hit (about 0.49% of all), similar ones and a draw of the others. Calls come from the whole dose curve; as a rule, active = well fitted curve in the direction sought with a large enough effect; inconclusive = small, poorly fitted or top-dose-only effect, or another doubt; inactive = no such curve, though single readings can be large; an effect the other way counts as inactive or inconclusive. Potency is the fitted concentration of half-maximal effect.

SMILES	EPAC2 antag	EPAC1 antag	EPAC2 ag	EPAC1 agonist	USP1-UAF1 inh
COc1ccc(-n2nc3ccc(NC(=O)c4c(OC)cccc4OC)cc3n2)cc1	/	/	/	/	16%
O=C1/C(=C/c2cccc(F)c2)SC(=S)N1NS(=O)(=O)c1ccccc1	18µM*	40µM*	-5%	-13%	-16%
CN1C2CCC1/C(=C\c1ccc(F)cc1)C(=O)/C2=C/c1ccc(F)cc1	2%	1%	-3%	5%	-4%
CCN(CC)c1ccc2cc(-c3nc(-c4ccc(OC)cc4)cs3)c(=O)oc2c1	5.6µM*	231%	-381%	-86%	i
COC(=O)c1cn(C(=O)OC)c2ccccc12	7%	-11%	4%	-1%	2%
COc1cccc(CN2C(=O)C(C)Oc3ccccc32)c1 (stereo not given)	-16%	-8%	1%	12%	-13%
Cc1ccccc1NC1=C/C(=N\S(=O)(=O)c2ccc(C(=O)O)cc2)c2ccccc2C1=O	50µM*	40µM*	17%	1%	1.3µM*
COCC(=O)OC1CCn2c1nc1c2C(=O)C(C)=C(NC(C)=O)C1=O (stereo not given)	?	?	24%	7%	4.5µM*
COCCn1c(-c2ccc(Br)cc2)csc1=Nc1cccnc1	45µM*	-1%	-3%	10%	-21%
O=C(CSc1nnc(CN2CCOCC2)n1-c1ccccc1)N1CCc2ccccc21	4%	6%	1%	0%	-19%
O=C(Nc1cccs1)Nc1ccccc1Cl	22µM*	-21%	6%	-4%	3%
CCN(CC)c1ccc(/C=C2\C(=O)c3ccc(C(=O)O)cc3C2=O)cc1	?	?	7%	6%	14µM*
Cc1nnc2c(N3CCN(c4ccc(F)cc4)CC3)nc3ccc(C(=O)c4ccccc4)cc3n12	/	/	/	/	-17%
CC1(Cc2ccccc2OC(F)(F)F)C(=O)Nc2ccc(OC(F)(F)F)cc21 (stereo not given)	?	?	-10%	-28%	/
COc1ccccc1CCC(=O)N1CCN(C(=O)c2ccccc2)CC1	-6%	-2%	11%	9%	3%
NC(=O)c1cc2ccccc2oc1=NCc1ccccc1	2%	-11%	9%	-2%	-7%
COc1ccc(C(=O)/C=C/c2ccc(N(C)C)cc2)c(OC)c1	57%	17%	-26%	100µM*	22µM*
CCCC(=O)NC(c1ccc(Cl)cc1Cl)c1ccc2cccnc2c1O (stereo not given)	-13%	-13%	4%	3%	-25%
Cc1ccc(Cn2c(CNC(=O)CCc3ccccc3)nc3cccnc32)cc1	/	/	/	/	-25%
CCCCN(CC)CCNC(=O)C1CCN(c2nnc(C)c3c(C)n(-c4ccc(C)cc4)nc23)CC1	/	/	/	/	-2%
Oc1ccc2ccccc2c1N=Nc1ccccc1F	-7%	1%	5%	6%	-14%
COc1cc(NC(=O)c2c(C)oc3ncnc(N4CCCCC4)c23)cc(OC)c1	/	/	/	/	-22%
O=C1Nc2ccccc2/C1=N\N=C\c1ccc(O)c(O)c1	-16%	40µM*	-9%	2%	-3%
COc1cc(N(C(C)=O)c2ccc(O)c(C(=O)O)c2)c2ncccc2c1	-8%	-1%	5%	3%	32µM*
CCCN(CCC)C(=O)Cn1c(=O)c2sccc2n2c(=S)sc(-c3ccccc3)c12	50µM*	-10%	-33%	8%	-21%
SMILES	EPAC2 antag	EPAC1 antag	EPAC2 ag	EPAC1 agonist	USP1-UAF1 inh
O=S(=O)(O)c1cccc(N=Nc2c(O)ccc3ccccc23)c1	35µM*	-13%	-3%	-2%	?
O=C(NS(=O)(=O)c1ccc2ccc(S(=O)(=O)NCCSc3ccccc3)cc2c1)c1cccc2ccccc12	?	56µM*	3%	-1%	/
Cc1nc2ccccc2c(=O)n1/N=C/c1ccccc1O	0%	79µM*	-2%	10%	-28%
COc1ccc(NC(=O)CSc2nc3sc4c(c3c(=O)n2-c2ccc(OC)cc2)CCN(C)C4)cc1	71µM*	-6%	?	6%	-27%
O=C(CSc1nc2ccccc2o1)N/N=C/c1ccccc1	19%	-23%	-2%	0%	-11%
COc1cccc(-c2ncnn2-c2sc3c(c2C#N)CCCCC3)c1OC	/	/	/	/	-11%
O=S(=O)(NCC(c1cccs1)S(=O)(=O)c1ccccc1)c1ccccc1 (stereo not given)	/	/	/	/	-18%
CCOC(=O)C1CCCCN1Cc1cccc(OCc2ccccc2)c1 (stereo not given)	-11%	-1%	13%	1%	-24%
Cc1nc(C)c(-c2ccc(SCC(=O)Nc3ccc(Br)cc3)nn2)s1	/	/	/	/	-20%
COc1ccc2ccccc2c1C(O)c1nccn1C (stereo not given)	72%	59%	100µM*	63µM*	?
COc1cc(/C=C2\SC(=S)N(C(C(=O)O)c3ccccc3)C2=O)ccc1O (stereo not given)	?	?	-5%	-12%	?
COc1cc(/C=C2/SC(=S)N(Cc3ccccc3)C2=O)ccc1OS(C)(=O)=O	0%	-26%	19%	6%	-5%
Cc1ccccc1C(=O)Nc1cccc(OCc2cc(=O)n3cccc(C)c3n2)c1	/	/	/	/	1%
COc1cc(/C=C2\SC(=S)N(NS(=O)(=O)c3ccccc3)C2=O)cc(OC)c1OC	50µM*	?	5%	3%	-8%
C=C1CCN(C(Cc2ccccc2)C(=O)OC)S(=O)(=O)c2ccc(F)cc21 (stereo not given)	56µM*	-20%	12%	-17%	-24%
CCOc1cc(/C=C/C(=O)c2ccc(OC)c(CN3CCOCC3)c2)cc(Br)c1O	-9%	17%	18%	21%	35µM*
O=C(O)C1Nc2c(O)cc(Cl)c([N+](=O)[O-])c2C2C=CCC12 (stereo not given)	-17%	13µM*	15%	15%	?
Cc1ccc(-n2c(O)c(C=Nc3ccccc3-c3n[nH]c(=S)[nH]c3=O)c3ccccc3c2=O)cc1C	-22%	50µM*	0%	8%	?
COc1ccc(N(C(=O)c2snc(C(N)=O)c2N)C(C(=O)NC2CCCC2)c2cccs2)cc1OC (stereo not given)	-16%	50µM*	3%	-14%	?
COc1ccc(/C=C(/C(=O)c2ccc(Cl)cc2Cl)n2cncn2)cc1	-10%	-10%	17%	19%	-12%
O=[N+]([O-])c1cc2ccccc2c(O)c1O	-17%	?	-2%	-3%	?
CCCCCn1nc(-c2ccccc2)c2nc3ccccc3nc21	236%	15%	100µM*	2%	?
CC1=CC(C)(C)N(C(=O)c2ccc(F)cc2)c2cc3c(cc21)OCO3	50µM*	-20%	10%	11%	-24%
CCNc1ccc2noc3c2c1C(=O)c1ccccc1-3	152%	415%	89µM*	112µM*	?
